Screening results as filed in PubChem.
In the library only some 2.2% were active in any assay of this set; here they are far more common.
M4 ag: human M4 muscarinic receptor agonists, primary screen, CHO-K1 cells, Fluo-8 calcium fluorescence; Muscarinic acetylcholine receptor M4 (Homo sapiens), P08173; CHO-K1 hM4/Gqi5; vehicle 0%, full acetylcholine response 100%; activation, % at 3 µM; actives 0.14% (n = 360,000);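 active = activation above the run mean over all test wells plus 3 SD, cut at about 32% in these data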;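 note: peak over basal fluorescence ratio per well then scaled between controls; 0% = DMSO wells and 100% = acetylcholine at EC100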
M4 PAM: human M4 muscarinic receptor positive allosteric modulators, primary screen, CHO-K1 cells, Fluo-8 calcium fluorescence. actives 0.4% (n = 360,000). CHO-K1 hM4/Gqi5, ACh EC20; 0% = ACh EC20, 100% = maximal ACh. Muscarinic acetylcholine receptor M4 (Homo sapiens), P08173. activation, % at 3 µM;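 active = activation above its plate's cutoff, the mean activation of sample wells plus 3 SD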
CHRM4 antagonist: human M4 muscarinic receptor antagonists, primary screen, CHO cells, Fluo-8 calcium fluorescence | Muscarinic acetylcholine receptor M4 (Homo sapiens), P08173 | CHO-hM4 cells, ACh EC80 | inhibition, % at 3 µM | actives 0.73% (n = 360,000);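 active = inhibition above its plate's cutoff, the mean inhibition of sample wells plus 3 SD, cut at about 27% in these data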;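 note: 0% = acetylcholine EC80 with DMSO and 100% = DMSO without agonist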
CHRM1 antagonist: human M1 muscarinic receptor antagonists, primary screen, CHO-K1 cells, Fluo-8 calcium fluorescence, 1536-well | Muscarinic acetylcholine receptor M1 (Homo sapiens), P11229 | CHO-K1 hM1, ACh EC80 antagonist | inhibition, % at 3 µM | actives 1.3% (n = 360,000) | AID 588852, 2011;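 active = percent inhibition above its own plate's cutoff, namely the mean of that plate's compound wells plus 3 SD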;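 note: peak over basal fluorescence ratio during 140 s after agonist addition; 0% = ACh EC80 plus DMSO and 100% = DMSO alone without agonist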
Target sequence (P11229 whole entry, looked up): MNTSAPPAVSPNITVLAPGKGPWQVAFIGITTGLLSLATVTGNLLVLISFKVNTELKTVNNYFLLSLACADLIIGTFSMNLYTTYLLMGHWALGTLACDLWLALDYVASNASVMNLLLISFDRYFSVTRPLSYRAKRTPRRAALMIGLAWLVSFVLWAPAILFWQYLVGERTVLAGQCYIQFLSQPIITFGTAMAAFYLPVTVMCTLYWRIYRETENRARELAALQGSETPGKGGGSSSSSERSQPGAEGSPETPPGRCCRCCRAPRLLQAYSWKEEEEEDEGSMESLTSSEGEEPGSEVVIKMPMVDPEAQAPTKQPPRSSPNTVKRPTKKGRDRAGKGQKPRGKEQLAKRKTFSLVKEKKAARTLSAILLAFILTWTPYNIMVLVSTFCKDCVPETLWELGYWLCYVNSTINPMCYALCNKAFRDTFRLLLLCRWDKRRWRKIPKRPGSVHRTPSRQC
M1 ag: human M1 muscarinic receptor agonists, primary screen, Fluo-8 calcium fluorescence, CHO-K1 cells, HTS | actives 0.33% (n = 360,000) | activation, % at 3 µM | CHO-K1 hM1, agonist mode; 0% DMSO, 100% acetylcholine EC100;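 active = activation above the run's mean compound activation plus 3 SD, cut at about 16% in these data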;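 note: peak over basal fluorescence ratio within a 140 s kinetic read after compound addition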
CHRM1 PAM: human M1 muscarinic receptor positive allosteric modulators, primary screen, CHO-K1 cells, Fluo-8 calcium fluorescence, 1536-well; Muscarinic acetylcholine receptor M1 (Homo sapiens), P11229; CHO-K1 hM1, ACh EC20; 0% = ACh EC20, 100% = maximal ACh; activation, % at 3 µM; actives 0.088% (n = 360,000); AID 588819, 2011; in the data active = activation above about 19%, passing the limit was not always enough
Numbers without * were called inactive.

SMILES | M4 ag | M4 PAM | CHRM4 antagonist | CHRM1 antagonist | M1 ag | CHRM1 PAM
Cc1ccccc1C(=O)Nc1ccc(-c2nc3ccc(C(=O)c4ccccc4)cc3[nH]2)cc1 | 11.0 | -20.3 | 36.1* | 28.3* | -2.8 | -8.7
c1ccc(CCNc2ccnc3cc4ccccc4cc23)cc1 | 10.2 | -16.4 | 21.5 | 41.8* | -3.0 | -20.9
N#CC1=C(N)C(C#N)(C#N)[C@H](c2ccncc2)[C@H]2CN(C(=O)OCc3ccccc3)CC=C12 | -1.3 | 34.8* | -7.6 | 7.1 | -4.1 | 3.1
CC1CCN(CCOCCSc2ccc(Cl)cc2)CC1 | 2.7 | -16.6 | 15.7 | 28.2 | -12.2 | -26.2
Cc1scc2c1N(C(=O)CN1CCN(C)CC1)c1ccccc1NC2=O | 0.8 | -17.6 | 98.1* | 98.0* | -6.2 | -25.7
Cc1ccc2nc(N(CCCN(C)C)C(=O)COc3ccc(Cl)cc3)sc2c1 | 37.9* | -14.9 | 15.5 | -7.5 | 1.6 | 7.1
CC(C)(C)c1ccc(/C=C/C(=O)N2CCN(c3ncccn3)CC2)cc1 | 4.9 | -1.4 | -3.1 | 0.4 | -7.8 | -1.7
CCN(CC)CCn1c(=N)n(CCOc2ccccc2)c2ccccc21 | 3.9 | -5.0 | 17.4 | 24.8 | -14.2 | -18.2
COc1ccc(N2CCN(C(=O)c3ccc4c(=O)n5c(nc4c3)CCCCC5)CC2)cc1 | 0.6 | 0.7 | -9.9 | -0.7 | -8.2 | 2.3
CC(C)NC(=O)c1ccc(NC(=O)CC2SC(N3CCCCC3)=NC2=O)cc1 (configuration not stated) | 0.8 | 5.8 | -3.7 | -9.4 | -2.6 | 6.5
CC[N+](CC)(CC)CCC(O)(c1ccccc1)C1CCCCC1 (configuration not stated) | 1.7 | -17.9 | 98.7* | 98.3* | -5.4 | -25.3
CN1C[C@@H]2C[C@@H](C3=Cc4cc(Cl)ccc4OC3)N3CCC[C@@]23C1=O | 0.8 | -7.5 | 2.2 | -0.5 | -13.6 | -14.9
COc1cc2ccccc2cc1C(=O)Nc1ccc(C)cc1 | 1.6 | 4.0 | -2.3 | -6.9 | -5.2 | 0.2
O=C(c1ccccc1)c1sc(N2CCOCC2)nc1-c1ccccc1 | 1.0 | -3.2 | 5.8 | 7.1 | -10.2 | -9.5
CC(C)(C)OC(=O)NCc1ccc(CNC(=O)c2[nH]cnc2C(=O)NCC(=O)OCc2ccccc2)cc1 | 30.4 | -13.9 | 38.0* | 43.5* | 3.5 | -20.3
Cc1ccc(S(=O)(=O)N2CCC(N3CCN(C)CC3)CC2)cc1Cl | -1.4 | -19.7 | 27.6* | 41.6* | -13.7 | -20.8
Clc1ccc(-n2ncc3c(NCC4CCCO4)ncnc32)cc1 (configuration not stated) | 2.5 | -15.9 | 36.8* | 3.8 | 5.4 | -0.2
CCOC(=O)c1cnc2ccccc2c1NCc1ccco1 | 2.1 | -13.6 | 16.9 | 91.8* | -7.6 | -26.5
COCCNC(=O)C1CCCN(Cc2cccc(Cl)c2)CC1 (configuration not stated) | 0.2 | 5.5 | -4.7 | -13.2 | -6.5 | 10.2
CC(=O)c1sc(Nc2ccccc2)nc1C | 0.3 | -3.0 | -3.4 | -12.7 | -6.4 | -8.0
CCOC(=O)CSc1ccc(C(=O)Nc2ccc(OC)cc2)cn1 | 5.2 | 8.4 | -4.8 | -2.4 | -3.6 | -1.7
O=C(Nc1cccc(-c2cnc3ccccc3n2)c1)c1ccccc1 | 0.9 | 4.4 | -5.5 | -4.1 | 1.6 | 3.7
COC(=O)C1CC(c2c(OC)cc(OC)cc2OC)=NO1 (configuration not stated) | 0.5 | 9.3 | -0.5 | -7.5 | -0.7 | 9.8
COCc1ccc(C(=O)N(C)CC2CCCN(CCc3ccccc3F)C2)o1 (configuration not stated) | 1.4 | -22.9 | 17.7 | 48.4* | -5.1 | -19.9
C=CCSc1nnc(NC(=O)CN2C(=O)NC3(CCCC3)C2=O)s1 | 0.4 | 17.7* | -16.7 | -13.1 | -2.9 | 16.9
